Data taken from PubChem BioAssay.
Calls of active or inactive are those of the source.

Experiments:
[1] = tested on: Plasmodium falciparum Sir2 (PF13_0152, Sir2A); test: Plasmodium falciparum Sir2A binding compounds – biochemical, small-molecule microarray, 635 nm fluorescence, primary screen (AID 1098); conditions: fluorescence 635 nm, higher = more signal;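 also: score merges spot fluorescence intensity with its signal-to-noise ratio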
[2] = probe aDKK1 binding to arrayed compounds – biochemical, biotinylated probe, 635/667 nm fluorescence, primary screen (AID 1099); conditions: small-molecule microarray, higher = more signal;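 also: score merges 667nm spot fluorescence with signal to noise across triplicate slides; reference of the scale not given here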
[3] = probe aCHRDL2 binding to arrayed compounds – biochemical, biotinylated probe, 635/667 nm fluorescence, primary screen (AID 1100); conditions: small-molecule microarray, higher = more signal
[4] = change in splice reporter luminescence, either direction, cell-based, HEK293, spliceosome inhibition project, primary screen (AID 1101); conditions: HEK293 splicing luciferase reporter, 24 h, higher = more signal, called active from +8 up or from −8 down;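 also: HEK293 cells carrying a splicing-competent luciferase reporter gene; test concentration not given here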
[5] = target: Fibroblast growth factor 10 (Homo sapiens) (UniProt O15520); test: compounds binding fibroblast growth factor 10 – biochemical, small-molecule microarray, 635 nm fluorescence, primary screen (AID 1102); conditions: FGF10 binding, fluorescence 635 nm, higher = more signal
Chain of Fibroblast growth factor 10 (Homo sapiens) (O15520 whole entry, looked up): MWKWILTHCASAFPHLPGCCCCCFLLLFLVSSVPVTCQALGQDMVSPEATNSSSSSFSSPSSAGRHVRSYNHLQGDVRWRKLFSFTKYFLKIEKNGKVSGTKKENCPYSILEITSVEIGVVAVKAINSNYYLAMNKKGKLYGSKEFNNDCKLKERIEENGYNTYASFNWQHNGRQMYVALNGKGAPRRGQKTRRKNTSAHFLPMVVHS

[6] = tested on: glycogen synthase kinase-3 (GSK3A per assay name; protocol says GSK3B); test: compounds binding glycogen synthase kinase-3 – biochemical, small-molecule microarray, 635 nm fluorescence, GSK3A, primary screen (AID 1103); conditions: fluorescence 635 nm, higher = more signal; also: the record names both GSK3A and GSK3B
[7] = target: Epidermal growth factor receptor (Homo sapiens) (UniProt P00533); test: compounds binding epidermal growth factor receptor – biochemical, small-molecule microarray, 635 nm fluorescence, primary screen (AID 1104); conditions: EGFR binding, higher = more signal;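 also: score merges 667 nm emission intensity with spot signal to noise over triplicate slides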
Chain of Epidermal growth factor receptor (Homo sapiens) (P00533 whole entry, looked up): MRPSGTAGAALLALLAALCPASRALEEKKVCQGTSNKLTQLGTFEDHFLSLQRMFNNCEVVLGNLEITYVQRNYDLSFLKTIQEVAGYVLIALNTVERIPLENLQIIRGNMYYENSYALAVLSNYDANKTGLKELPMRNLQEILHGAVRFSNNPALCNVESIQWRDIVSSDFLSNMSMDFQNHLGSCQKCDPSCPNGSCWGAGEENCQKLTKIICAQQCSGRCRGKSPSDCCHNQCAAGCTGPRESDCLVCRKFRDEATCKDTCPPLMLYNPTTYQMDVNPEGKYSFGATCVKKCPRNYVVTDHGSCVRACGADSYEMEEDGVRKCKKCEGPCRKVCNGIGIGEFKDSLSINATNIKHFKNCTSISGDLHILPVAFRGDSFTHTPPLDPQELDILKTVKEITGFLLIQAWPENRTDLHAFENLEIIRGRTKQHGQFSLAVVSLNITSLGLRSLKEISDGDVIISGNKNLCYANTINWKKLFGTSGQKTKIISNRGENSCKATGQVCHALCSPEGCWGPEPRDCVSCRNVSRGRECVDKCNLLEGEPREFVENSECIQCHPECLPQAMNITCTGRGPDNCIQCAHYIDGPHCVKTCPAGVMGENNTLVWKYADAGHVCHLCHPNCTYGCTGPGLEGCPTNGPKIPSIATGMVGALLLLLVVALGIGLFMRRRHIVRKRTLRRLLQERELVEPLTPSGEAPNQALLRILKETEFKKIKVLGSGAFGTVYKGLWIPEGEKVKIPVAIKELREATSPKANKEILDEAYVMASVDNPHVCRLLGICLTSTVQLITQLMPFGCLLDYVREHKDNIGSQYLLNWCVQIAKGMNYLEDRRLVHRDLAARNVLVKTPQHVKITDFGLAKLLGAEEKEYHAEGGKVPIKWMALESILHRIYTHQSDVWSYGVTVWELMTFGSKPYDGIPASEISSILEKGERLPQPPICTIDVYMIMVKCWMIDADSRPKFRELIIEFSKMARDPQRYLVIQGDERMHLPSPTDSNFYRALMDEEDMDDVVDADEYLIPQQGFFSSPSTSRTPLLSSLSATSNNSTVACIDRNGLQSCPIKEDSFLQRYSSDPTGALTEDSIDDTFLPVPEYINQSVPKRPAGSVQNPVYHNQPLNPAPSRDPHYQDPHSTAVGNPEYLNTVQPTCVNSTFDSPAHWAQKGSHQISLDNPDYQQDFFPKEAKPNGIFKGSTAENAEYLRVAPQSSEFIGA

[8] = target: Follistatin-related protein 3 (Homo sapiens) (UniProt O95633); test: compounds binding follistatin-related protein 3 – biochemical, small-molecule microarray, 635 nm fluorescence, primary screen (AID 1105); conditions: FSTL3 binding, higher = more signal;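 also: score merges emission near 667 nm and signal to noise per printed spot across three slides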
Chain of Follistatin-related protein 3 (Homo sapiens) (O95633 whole entry, looked up): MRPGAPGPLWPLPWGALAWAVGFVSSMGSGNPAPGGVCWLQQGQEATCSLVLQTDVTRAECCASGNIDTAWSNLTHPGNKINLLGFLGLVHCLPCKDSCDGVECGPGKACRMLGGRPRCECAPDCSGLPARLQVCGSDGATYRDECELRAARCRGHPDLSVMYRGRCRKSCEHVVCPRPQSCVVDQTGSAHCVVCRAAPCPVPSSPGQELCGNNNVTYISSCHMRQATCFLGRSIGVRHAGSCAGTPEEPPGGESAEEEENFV

[9] = target: Dickkopf-related protein 1 (Homo sapiens) (UniProt O94907); test: small molecules binding DKK1 protein – biochemical, small-molecule microarray, 635 nm fluorescence scan, primary screen (AID 1106); conditions: higher = more signal;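 also: score merges emission near 667 nm with signal to noise over three replicate slides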
Chain of Dickkopf-related protein 1 (Homo sapiens) (O94907 whole entry, looked up): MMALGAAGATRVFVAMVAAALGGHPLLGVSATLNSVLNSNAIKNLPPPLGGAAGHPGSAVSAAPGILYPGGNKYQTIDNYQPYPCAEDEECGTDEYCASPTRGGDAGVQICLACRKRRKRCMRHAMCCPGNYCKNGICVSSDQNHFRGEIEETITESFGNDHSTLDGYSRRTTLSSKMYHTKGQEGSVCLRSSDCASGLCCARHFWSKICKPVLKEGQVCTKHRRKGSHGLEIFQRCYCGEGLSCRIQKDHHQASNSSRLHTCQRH

[10] = tested on: Inhibin beta A chain (activin A); test: small molecules binding activin A – biochemical, small-molecule microarray, 635 nm fluorescence scan, primary screen (AID 1107); conditions: INHBA, higher = more signal;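 also: mouse activin A protein probed at 4.33 µg/mL on printed slides; score merges bound-protein fluorescence near 667 nm with spot signal-to-noise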

Structure (SMILES)	composite z-score [1]	composite z-score [2]	composite z-score [3]	z-score [4]	composite z-score [5]	composite z-score [6]	composite z-score [7]	composite z-score [8]	composite z-score [9]	composite z-score [10]
CCOC(=O)C1=CC[C@@H](c2ccccc2)N(S(=O)(=O)c2ccc(C)cc2)[C@H]1c1ccc(CC)cc1	0.375	0.961	0.538	0.425 (inactive)	0.393	1.17	0.221	0.395	-0.112	0.965
COc1ccc([Si](C)(C)[C@@H]2[C@@H](CCn3cc([C@H](O)c4ccccc4)nn3)O[C@]3(C(=O)N(Cc4cccc(N5CCC5=O)c4)c4ccccc43)[C@H]2C)cc1	0.647	-0.386	-0.0143	1.41 (inactive)	0.483	-0.502	0.0403	-0.304	0.589	0.521
COC(=O)[C@@]1(Cc2ccccc2)[C@H]2c3cc(C(=O)N(C)C)n(Cc4ccc(OC)c(OC)c4)c3C[C@H]2CN1C(=O)c1ccccc1	0.0313	0.905	0.94	-4.08 (inactive)	1.44	0.454	0.568	0.609	-0.833	0.67
COc1ccc([C@H]2C[C@H]3C(Br)=C[C@@]2(CO)C(=O)[C@]32CO2)cc1	-0.194	-0.118	0.565	-0.206 (inactive)	-0.0884	-0.516	0.197	-0.387	-0.198	1.32
COc1ccc(NC(=O)O[C@H]2[C@H](OC(=O)c3cc4ccccc4[nH]3)[C@@H](OC(=O)c3cc4ccccc4[nH]3)[C@@H](OC)O[C@@H]2CO)cc1	1.24	-0.0147	0.358	-1.07 (inactive)	0.523	0.212	-0.245	0.448	-0.011	0.287
C=CC[C@@]1(C(=O)N2CCCCC2)N=C(c2ccc(OCCCO)cc2)O[C@@H]1c1ccccc1N=[N+]=[N-]	0.763	1.19	1.07	-0.212 (inactive)	0.925	0.742	0.249	0.657	-0.0197	1.03
O=C(O)[C@H]1C[C@H]2C(=O)N3CCC[C@H]3C(=O)N2[C@H]1c1ccc(O)cc1	0.383	-0.0067	0.915	0.127 (inactive)	-1.41	-0.474	-1.51	-0.949	-1.13	-0.209
CC(C)=CCCC(C)=CC(O)C1C=CC2C(=O)N(c3ccccc3)C(=O)C2N1Nc1ccc(C(C)C)cc1 (stereo not given)	0.855	-0.0008	0.816	0.433 (inactive)	0.691	0.615	-0.0514	0.966	-0.609	0.583
C=CCNC(=O)[C@H]1[C@@H]2C(=O)O[C@@H](c3ccccc3)[C@@H](c3ccccc3)N2[C@@H](c2ccc(OCCO)cc2)[C@]12C(=O)Nc1ccc(C#CCC(C(=O)OC)C(=O)OC)cc12	1.25	0.313	0.655	0.279 (inactive)	1.29	1.09	0.787	1.25	0.83	0.559
CC=CC(O)C1C=CC2C(=O)N(C)C(=O)C2N1N(c1ccccc1)c1ccccc1 (stereo not given)	0.293	-0.0262	0.211	1.06 (inactive)	0.128	-0.343	1.19	-0.315	0.653	1.12
O=C1NC(=O)C2C1C=CC(C(O)c1ccc(I)cc1)N2Nc1ccccn1 (stereo not given)	1.33	0.0824	0.464	1.04 (inactive)	-0.0548	-0.269	0.268	-0.0861	0.153	1.14
CC(C)CNC(=O)[C@@]1(Cc2ccccc2I)c2ccccc2C(=O)N(Cc2ccccc2C(F)(F)F)[C@H]1c1ccc(CO)cc1	-0.164	0.104	0.836	0.368 (inactive)	0.122	-0.95	-1.17	-0.978	-0.822	0.598
CCOC(=O)C[C@H]1[C@H](OC(=O)c2ccc(-c3ccccc3)cc2)[C@@H](NC(=O)c2ccccc2)c2cc(OCCCO)ccc2N1C(=O)Cc1ccc(OC)cc1	-0.881	-0.0345	0.565	-0.486 (inactive)	0.241	-0.919	0.0903	-0.56	-0.237	0.54
COCCCNC(=O)[C@@H]1c2ccccc2C(=O)N(Cc2ccccc2)[C@H]1c1ccc(CO)cc1	0.698	0.698	0.655	-0.403 (inactive)	0.223	0.437	0.851	0.197	0.549	0.353
COC(=O)[C@@]1(Cc2ccccc2)[C@H]2c3cc(C(=O)N(C)C)n(CCc4c[nH]c5ccc(O)cc45)c3C[C@H]2CN1C(=O)c1ccccc1	0.0625	0.665	1.2	-1.99 (inactive)	0.288	0.435	0.121	0.594	-0.0414	1.3
CCCC[C@H]1C[C@@H]1[C@@H]1N(P(=O)(c2ccccc2)c2ccccc2)C[C@@](O)(c2ccccc2)CC12CC2	0.17	1.12	1.28	-0.644 (inactive)	-0.295	0.0826	-0.678	0.21	-1.51	0.973
O=C(CS)NCCCCCNC(=O)[C@@H]1C[C@@H]2C(=O)NCC(=O)N2[C@@H]1c1cccc(OCCO)c1	1.17	0.0565	0.21	-1.82 (inactive)	0.18	0.0776	0.752	0.0486	0.543	0.501

Structure (SMILES)	composite z-score [1]	composite z-score [2]	composite z-score [3]	z-score [4]	composite z-score [5]	composite z-score [6]	composite z-score [7]	composite z-score [8]	composite z-score [9]	composite z-score [10]
COc1ccc(C(=O)Nc2ccc(CN3C(=O)[C@]4(O[C@H](CC(=O)N5CCC[C@H]5CO)[C@@H]([Si](C)(C)c5ccc(OC)cc5)[C@@H]4C)c4ccccc43)cc2)cc1	1.46	-0.314	0.0167	1.76 (inactive)	0.679	0.573	0.352	0.683	0.545	0.0938
CCCC=C(CCC)[C@@H](NC(=O)OCC(C)C)c1ccccc1	0.32	0.907	1.34	-1.82 (inactive)	0.497	0.659	0.111	0.663	-0.0115	0.622
[N-]=[N+]=NCc1ccccc1[C@H]1OC(c2ccc(OCCCO)cc2)=N[C@@]1(Cc1ccccc1)C(=O)N1CCCCC1	1.14	0.344	0.574	-1.05 (inactive)	1.34	1.3	0.0201	0.79	0.428	0.522
C=CCN1C(=O)[C@]2(O[C@H](CCO)[C@@H]([Si](C)(C)c3ccc(OC)cc3)[C@@H]2C)c2cc(N(C=O)c3ccccc3)ccc21	0.465	-0.128	0.348	-2.19 (inactive)	-0.0285	-0.116	-0.414	-0.0666	-0.113	0.407
O=C1NC(=O)C2C1C=CC(C(O)c1ccc(I)cc1)N2Nc1ccc(Cl)cc1Cl (stereo not given)	1.03	0.418	1.08	-1.09 (inactive)	0.41	0.782	-0.079	0.425	-0.235	0.871
COCC(=C=CC[C@H](O)c1cccc(OCCO)c1)C[C@H](O)c1cc(Cl)cc(Cl)c1O	0.516	-0.0921	-0.174	0.102 (inactive)	1.55	1.17	0.331	0.785	0.551	0.712
O=C1C2C=CC(C(O)C=Cc3ccc([N+](=O)[O-])cc3)N(Nc3ccccc3F)C2C(=O)N1c1ccccc1 (stereo not given)	0.808	0.468	0.831	0.755 (inactive)	1.13	1.28	0.464	1.13	0.0328	1.08
CO[C@H]1O[C@H](CO)[C@@H](OC(=O)Nc2cccc(F)c2)[C@H](OC(=O)Nc2ccccc2)[C@H]1OC(=O)Nc1ccccc1	1.46	-0.0312	0.55	-0.0505 (inactive)	1.52	1.35	0.162	1.49	0.18	0.417
CN(C)CCCCCCNC(=O)[C@@H]1C[C@@H]2C(=O)N3CCC[C@H]3C(=O)N2[C@@H]1c1ccc(O)cc1	0.609	0.381	0.234	-1.51 (inactive)	1.1	1.34	0.842	1.48	1.69	0.254
Cc1c(NC(=O)/C(C#N)=C/c2cccc([N+](=O)[O-])c2)c(=O)n(-c2ccccc2)n1C	0.141	-0.123	-0.413	-0.911 (inactive)	0.455	0.797	0.53	0.53	0.561	0.107
COc1ccc([C@H]2C[C@H]3C(I)=C[C@@H]2C(=O)[C@]32CO2)cc1	0.802	0.168	-0.206	-0.568 (inactive)	0.66	-0.611	-0.0989	0.926	0.726	0.508
NCCCCCNC(=O)[C@H]1C[C@H]2C(=O)N[C@@H](Cc3ccccc3)C(=O)N2[C@H]1c1cccc(OCCO)c1	0.0864	1.15	0.942	-0.365 (inactive)	-0.0314	0.213	0.0441	0.6	0.4	1.34
CC(C)[Si](C#CCCCC#N)(O[C@H](c1ccccc1)c1cn(Cc2cccc(Cl)c2)nn1)C(C)C	0.397	-0.0654	-0.594	-1.64 (inactive)	0.483	1.18	0.376	1.11	0.968	-0.018
COCC(=C=CC[C@H](O)c1cccc(OCCO)c1)CCO	0.34	-0.0405	-0.101	0.105 (inactive)	0.569	-0.218	-0.0436	0.688	0.0241	0.177
COc1ccc([Si](C)(C)[C@H]2[C@H](CCn3cc([C@H](O)c4ccccc4)nn3)O[C@@]3(C(=O)N(C)c4ccccc43)[C@@H]2C)cc1	1.17	-0.0149	0.376	1.11 (inactive)	-0.133	-0.621	-0.55	-0.165	-0.529	0.209
O=C1C2C=CC(C(O)c3c(F)cccc3Cl)N(Nc3ccccc3F)C2C(=O)N1c1ccccc1 (stereo not given)	0.537	0.923	1.09	1.4 (inactive)	1.28	0.533	-0.0195	0.551	-0.62	0.87
